Source: PubChem (National Center for Advancing Translational Sciences (NCATS))
Most compounds without a hit are left out; they make up all but 22% or so of the library.
Pf growth 48h – inhibits P. falciparum growth in the first generation, 48 h. actives 5.9% (n = 310,000). P. falciparum luciferase growth in erythrocytes, 48 h. Potency, µM (top dose mostly 28.7 µM), usual class: inhibitors
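First compound was added to culture medium, then infected red cells at 0.1% parasitemia and 2% hematocrit (final). After incubation at 37 C under 5% CO2, luciferase detection reagent was dispensed and light output recorded.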
CHX counter – counter-screen hit for Shiga toxin inhibitors, cycloheximide. AID 2314. max response, %. actives 12% (n = 300,000). cell reporter, cycloheximide protein synthesis inhibition counterscreen; in the data active = max response mostly above about 13%, no sharp cut-off; inactive = mostly below about 14%; note: read at 38.3 µM for the half of the compounds with a filed dose
Pf growth 96h – inhibits malaria parasite growth, 96 h; Potency, µM (doses to about 28.7 µM), usual class: inhibitors; actives 6.9% (n = 320,000); AID 504834; P. falciparum luciferase reporter growth, 96 h
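Two parasite generations (96 h, 37 C, 5% CO2) of compound exposure in infected erythrocytes (0.05% parasitemia, 2% hematocrit). Luciferase-reporter P. falciparum; decreased luminescence indicates inhibited growth, aimed at apicoplast-acting delayed death.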
Shiga inhibitor – inhibitors of Shiga toxin in Vero cells; Vero cells, Shiga toxin protein synthesis inhibition reporter; inhibition, % at 38.7 µM; actives 9.2% (n = 290,000); in the data active = inhibition mostly above about 28%, no sharp cut-off; inactive = mostly below about 43%
LmPK inhibitor – blocks Leishmania mexicana pyruvate kinase activity | Potency, µM (doses to about 57.5 µM), most hits filed as inhibitors | purified LmPK, Kinase-Glo ATP luminescence, 1 h | AID 1721 | actives 0.37% (n = 290,000) | Q27686
Target sequence (Q27686 whole entry, looked up): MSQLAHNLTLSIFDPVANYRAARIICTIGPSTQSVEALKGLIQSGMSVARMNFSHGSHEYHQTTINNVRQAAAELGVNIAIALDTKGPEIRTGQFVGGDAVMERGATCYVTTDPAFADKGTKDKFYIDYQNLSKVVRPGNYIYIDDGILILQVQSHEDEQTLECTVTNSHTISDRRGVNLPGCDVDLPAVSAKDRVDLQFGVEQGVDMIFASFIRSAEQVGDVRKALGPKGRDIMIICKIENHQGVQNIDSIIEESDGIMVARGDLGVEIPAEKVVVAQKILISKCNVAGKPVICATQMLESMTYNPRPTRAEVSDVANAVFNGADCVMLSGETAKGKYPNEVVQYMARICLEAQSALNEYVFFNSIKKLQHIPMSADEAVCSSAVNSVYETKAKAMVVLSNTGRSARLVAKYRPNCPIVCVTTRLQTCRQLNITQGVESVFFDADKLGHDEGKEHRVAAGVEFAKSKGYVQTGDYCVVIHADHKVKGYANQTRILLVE
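qHTS format; LmPK 0.1 nM; substrates PEP 0.5 mM and ADP 0.1 mM. One-hour room-temperature incubation, then coupled luciferase luminescence; 0.5 nM enzyme wells mark activation.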
Each line names hits and unclear results; the compound was inactive in the other large screens. Unless noted, calls come from the whole dose curve; as a rule, active = well fitted inhibition curve with a large enough effect; inconclusive = small, poorly fitted or top-dose-only effect, or another doubt; inactive = no such curve, though single readings can be large or run the other way.

CS(=O)(=O)N(CC(=O)N1CCN(Cc2ccccc2)CC1)c1cccc(F)c1	none
Cc1c2c(nc3ccccc13)CCC(C(C)(C)C)C2 (configuration not stated)	CHX counter 26, Shiga inhibitor 62
O=C(c1ccco1)N(Cc1ccccc1)c1cccc([N+](=O)[O-])c1	Pf growth 48h inconclusive, Pf growth 96h 6.57µM
CCOC(=O)c1c(C)n(C)c2ccc(OC)c(NC(=O)CN3CCN(Cc4ccccc4)CC3)c12	Pf growth 48h 10.4µM
O=C(CCN1CCN(Cc2ccccc2)CC1)NNC(=O)Nc1cccc([N+](=O)[O-])c1	Pf growth 96h 13µM
CCOC(=O)C1CCCN(C(=O)C2CCN(S(=O)(=O)c3c(C)noc3/C=C/c3ccccc3F)CC2)C1 (configuration not stated)	Pf growth 48h inconclusive
Cc1ccc(NC(=O)COc2cccc3c2OC(C)(C)C3)c(O)c1	Pf growth 48h 10µM, Pf growth 96h inconclusive (no result: CHX counter, Shiga inhibitor, LmPK inhibitor)
CN(C(=O)COC(=O)c1ccc([N+](=O)[O-])cc1N)c1ccccc1	Pf growth 48h inconclusive, Pf growth 96h inconclusive
COc1cc(/C=N/Nc2nc3c(c(=O)n(C)c(=O)n3C)n2Cc2ccccc2)ccc1OC(=O)c1ccco1	Pf growth 48h 10µM, Pf growth 96h 9.3µM
COC(=O)c1ccccc1NC(=O)c1cccc(NC(=O)C(C)C)c1	Pf growth 96h inconclusive
CCOC(=O)N1CCN(C2=C(NS(=O)(=O)c3ccc(NC(C)=O)cc3)C(=O)c3ccccc3C2=O)CC1	Pf growth 48h inconclusive, Pf growth 96h 9.3µM
Cc1oc2c(CN3CCCC3)c(O)ccc2c(=O)c1-c1ccc(Cl)cc1	Pf growth 48h inconclusive
CCc1nnc(NC(=O)C(C)C)s1	none (no result: Pf growth 48h)
CC1=CN2C(=N)/C(=C/c3ccc(Sc4ccc(Cl)cc4)o3)C(=O)N=C2S1	Pf growth 96h inconclusive
O=C(NCc1ccccc1F)C(c1ccccc1)c1ccccc1	none
CCOC(=O)/C=C(/C)N1N=C(c2ccc(OC)cc2)CC1c1cccc([N+](=O)[O-])c1 (configuration not stated)	Pf growth 48h inconclusive, CHX counter 46.0, Pf growth 96h inconclusive, Shiga inhibitor 113.2
CCOC(=O)/C=C(\C)Sc1cc(=O)oc2ccccc12	Pf growth 48h inconclusive, Pf growth 96h inconclusive
O=C(O)CCN1C(=O)c2ccc(Oc3ccc([N+](=O)[O-])cc3)cc2C1=O	Pf growth 96h inconclusive
CC/C(C)=N\N=C\c1c(O)n(CC)c2cc(C3=NNC(=O)CC3)ccc12	Pf growth 48h inconclusive, Pf growth 96h 10.4µM
O=C(Cc1noc2ccccc12)Nc1ccccn1	CHX counter 53.6, Shiga inhibitor 87.9
COc1ccccc1NC1=Nc2cccc3cccc1c23	CHX counter 14
CN(C)S(=O)(=O)c1cccc(NC(=O)CSc2cccc3cccnc23)c1	Pf growth 48h 11.7µM, Pf growth 96h 7.38µM
Cn1c(SCC(=O)OC2CCCCC2)nnc1-c1ccco1	CHX counter 15.6, Pf growth 96h inconclusive
CC(=O)NC(c1cccs1)c1cc(F)c2cccnc2c1O (configuration not stated)	Pf growth 48h 2.94µM, Pf growth 96h 4.65µM (no result: CHX counter, Shiga inhibitor, LmPK inhibitor)
CCO[C@H]1OC(C(N)=O)=C[C@@H](C2CCCCC2)[C@@H]1CCCO	none
CCCOC(=O)N[C@@H]1C(=O)N2C(C(=O)OCCC)=C(C)CS[C@H]12	none
CCc1ccc(CN2CCC(N3CCC(C(=O)N4CCCC4)CC3)CC2)o1	none
COc1ccc(Cl)cc1NC(=O)NNC(=O)c1ccccn1	CHX counter 24, Pf growth 96h 10µM
Cn1ccnc1COc1ccc(C=O)cc1	none
Oc1[nH]c2ccccc2c1N=NC(=S)NCC1CCCO1 (configuration not stated)	Pf growth 48h inconclusive, CHX counter 17.0, Pf growth 96h inconclusive
COc1ccc(NC(=S)N/N=C/c2ccc(F)cc2)cc1OC	Pf growth 48h inconclusive, CHX counter 30, Shiga inhibitor 46
Cc1ccc(OCCNC(=O)c2ccccc2F)cc1	CHX counter 21.2, Shiga inhibitor 40.3
Nc1cccc2c1C(=O)N(C(=O)c1ccco1)C2=O	none
CCCC(=O)Nc1nc2ccc(C(=O)OCC)cc2s1	CHX counter 26, Pf growth 96h inconclusive, Shiga inhibitor 73
CCOC(=O)N1CCc2c(sc3c2c(=O)n(Cc2ccccc2)c(=O)n3CC(=O)NCC2CCCO2)C1 (configuration not stated)	Pf growth 48h 5.86µM, Pf growth 96h inconclusive
Cc1occc1C(=O)NNC(=S)NCc1ccccc1	none
Cc1cccc(NC(=O)CCCc2ccccc2)c1	CHX counter 56.8, Shiga inhibitor 72.7
COc1ccc(OCC(O)CN2C(=O)c3ccccc3C2=O)cc1 (configuration not stated)	none (no result: Pf growth 48h)
CC(Oc1ccc(Cl)cc1Cl)c1nc(-c2ccc(NC(=O)c3ccccn3)cc2)no1 (configuration not stated)	CHX counter 28, Shiga inhibitor 71
CS(=O)(=O)c1ccc(Cl)c(NC(=O)CN2C(=O)C3CCCCC3C2=O)c1 (configuration not stated)	none (no result: CHX counter, Shiga inhibitor, LmPK inhibitor)
CCn1c(SCC(=O)Nc2nccs2)nnc1-c1ccc(S(=O)(=O)N2CCCCCC2)cc1	none (no result: Pf growth 48h)
Cc1ccc2nc(NC(=O)c3ccccc3F)sc2c1	CHX counter 38.7, Pf growth 96h inconclusive, Shiga inhibitor 82.6
COc1cccc(-c2nc3c(c(=O)[nH]c(=O)n3Cc3ccccc3)n2CCO)c1OC(F)F	Pf growth 48h inconclusive, Pf growth 96h inconclusive
CC1CN(S(=O)(=O)c2cccc(C(=O)Nc3ccc(S(=O)(=O)Nc4ncccn4)cc3)c2)CC(C)O1 (configuration not stated)	Pf growth 48h inconclusive
O=C(Nc1nc2n(n1)C(c1ccccc1)C=C(c1ccccc1)N2)c1ccco1 (configuration not stated)	Pf growth 48h 8.28µM, Pf growth 96h inconclusive
O=C(c1ccco1)N1CCN(C(=O)c2cn(-c3ccccc3)nc2-c2ccc(F)cc2)CC1	none (no result: CHX counter, Shiga inhibitor, LmPK inhibitor)
CN(CC(=O)Nc1ccc(F)cc1)C(=O)CCc1ccccc1	none
O=C(NC1CCCCC1)c1cc(C2CC2)nn1-c1ccccc1	Pf growth 48h inconclusive (no result: CHX counter, Shiga inhibitor, LmPK inhibitor)
O=C(Nc1ccccn1)Nc1ccccc1Cl	CHX counter 32, Shiga inhibitor 50
CCOc1cc(/C=C(\CC(=O)O)c2nc3ccccc3s2)ccc1OC	Pf growth 48h inconclusive
Cc1ccccc1CS(=O)(=O)CCC(=O)NCc1ccccn1	none
CCC(CC)C(=O)Nc1nnc(S(=O)(=O)N2c3ccccc3CC2C)s1 (configuration not stated)	none
CN(C)CC(C)(C)CNC(=O)CC1C(=O)NCCN1Cc1ccc(-c2ccccc2)cc1 (configuration not stated)	none
COc1ccc(-c2noc(CCC(=O)O)n2)cc1	Pf growth 96h inconclusive
CC1=NN(C(N)=S)C(=O)C1N=Nc1cccc(Cl)c1C (configuration not stated)	Pf growth 48h inconclusive, CHX counter 26, Pf growth 96h inconclusive, Shiga inhibitor 37
COc1ccc(OC)c(-c2csc(N(CC3CCCO3)C(=O)C3CCCCC3)n2)c1 (configuration not stated)	Pf growth 48h 2.9µM
Cc1ccsc1/C=N/NC(=O)c1ccccn1	CHX counter 62, Shiga inhibitor 47, LmPK inhibitor inconclusive
